# Most compounds without a hit are left out; they make up all but 0.82% or so of the library.
# Yp Topo-I inh = Y. pestis Topo-I inhibition via cleavage products; Y. pestis Topo-I cleavage product accumulation, plate reader; activity, % at 10 µM; hit rate 0.064% among 360,000; AID 504884; in the data active means activity above about 50%, passing the limit was not always enough
# BioA inh = inhibitors of Mycobacterium tuberculosis BioA enzyme. inhibition, % at 9.99 µM. hit rate 0.096% among 360,000. purified M. tuberculosis BioA enzyme, plate reader. AID 602481; in the data active means inhibition above about 40%
# RecA intein inh = blocks M. tuberculosis RecA intein splicing. cell-free RecA intein splicing, fluorescence. inhibition, % (test concentration not listed). hit rate 0.75% among 290,000. AID 2221; in the data active means inhibition above about 30%;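 further: 0% = vehicle wells and 100% = reference inhibitor control wells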
# UGM FP inh = blocks M. tuberculosis UGM enzyme; inhibition, % at 10 µM; purified UGM, fluorescence polarization probe displacement; hit rate 0.06% among 320,000; P9WIQ1; in the data active means inhibition above about 10%, passing the limit was not always enough
# Target sequence (P9WIQ1 whole entry, looked up): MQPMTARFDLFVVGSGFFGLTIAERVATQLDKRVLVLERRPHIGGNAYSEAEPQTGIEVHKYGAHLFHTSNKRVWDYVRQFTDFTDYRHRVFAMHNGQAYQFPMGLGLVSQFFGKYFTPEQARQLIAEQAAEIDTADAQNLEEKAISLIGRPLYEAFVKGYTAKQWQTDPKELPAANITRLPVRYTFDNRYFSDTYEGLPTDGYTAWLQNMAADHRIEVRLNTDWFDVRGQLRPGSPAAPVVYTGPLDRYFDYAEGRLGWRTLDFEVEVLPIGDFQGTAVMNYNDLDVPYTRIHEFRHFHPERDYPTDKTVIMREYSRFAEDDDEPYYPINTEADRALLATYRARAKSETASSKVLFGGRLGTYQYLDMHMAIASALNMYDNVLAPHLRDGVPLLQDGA
# FadD28 FP inh = M. tuberculosis FadD28 bisubstrate binding inhibition | AID 588549 | FadD28 bisubstrate probe binding, fluorescence polarization | inhibition, % at 12.5 µM | hit rate 0.22% among 360,000; in the data active means inhibition above about 8.5%, passing the limit was not always enough
# Rv3671c protease = inhibits the M. tuberculosis serine protease Rv3671c. inhibition, % at 5.96 µM. hit rate 0.048% among 320,000. AID 2606; in the data active means inhibition above about 38%;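 further: extracellular domain of Rv3671c used as enzyme; 0% = enzyme with DMSO and 100% = no enzyme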
# * = called active by the depositor; . = no result shown.
SMILES,Yp Topo-I inh,BioA inh,RecA intein inh,UGM FP inh,FadD28 FP inh,Rv3671c protease
COC(=O)C1(C)Cc2cc(OC(C)=O)c(OC(C)=O)cc2N1 (centres undefined),.,.,61*,-1,.,2
Cc1ccccc1-c1cnc2c(c1)C(=O)N([C@H](C)CO)C[C@@H](C)[C@@H](CN(C)Cc1cncnc1)O2,.,2,.,.,.,.
CCCc1[nH]nc2c1C(c1ccc(OC(=O)N3CCOCC3)cc1)C(C#N)=C(N)O2 (centres undefined),16,2,48*,1,2,4
N[C@@H]1CC[C@@H](CCn2cc(-c3ccccn3)nn2)O[C@H]1CO,.,-1,.,.,.,.
N#Cc1ccccc1NC(=O)c1cc(=O)c2ccccc2o1,-6,.,0,2,12*,-1
CCOc1ccccc1NC(=O)c1nc(S(=O)(=O)Cc2cccc(C)c2)ncc1Cl,1,0,8,-3,-1,-8
COc1cc(NC(=O)CN2C(=O)CN(C)C2=O)c(C)cc1[N+](=O)[O-],-1,0,-1,0,-2,7
CCOC(=O)c1c(C)oc2c1c(C=NCCO)c(O)c1ccccc12,5,.,46*,.,8,.
COc1ccc(NC(=O)Cc2c[nH]c3ccccc23)cc1S(=O)(=O)N1CCOCC1,-7,.,0,3,6,3
COc1cc(/C=C2\SC(=S)N(CCCCC(=O)O)C2=O)ccc1OS(=O)(=O)c1ccc(C)cc1,23,4,21,4,24*,-12
O=C(O)c1cc(N=Nc2c(O)ccc3ccccc23)cc(C(=O)O)c1,3,.,.,.,13*,.
CCc1cccc2c(/C=N/NC(=O)c3cccc(S(=O)(=O)Nc4ccccc4Cl)c3)c[nH]c12,-20,.,-1,1,34*,11
C=CSc1sc(Cl)c(N2CCOCC2)c1[N+](=O)[O-],6,.,30*,2,0,-1
COc1ccc(NC(=O)N(C)C[C@@H]2OCCCC[C@@H](C)Oc3ccc(NC(=O)Nc4c(C)noc4C)cc3C(=O)N([C@H](C)CO)C[C@H]2C)cc1,.,0,.,.,.,.
C[C@@H]1CN([C@H](C)CO)C(=O)c2ccccc2-c2ccccc2CO[C@@H]1CN(C)S(C)(=O)=O,.,-1,.,.,.,.
CCC(=O)Nc1ccc2c(c1)C(=O)N(C)C[C@H](OC)[C@@H](C)CN(C(=O)c1cccnc1)[C@@H](C)CO2,.,-1,.,.,.,.
Cc1cc2c(SCC(=O)Nc3cccc(O)c3)ncnc2s1,-5,1,.,.,19*,.
C/C=C/c1ccc2c(c1)O[C@@H](CN(C)S(=O)(=O)c1ccc(C)cc1)[C@@H](C)CN([C@H](C)CO)S2(=O)=O,.,0,.,.,.,.
CCN(Cc1ccc(OC)c(F)c1)C(=O)CCl,1,.,49*,-1,-1,1
CCNC(=S)N=Nc1c(O)[nH]c2ccc([N+](=O)[O-])cc12,-7,.,45*,2,-1,9
CC(C)CC(NC(N)=O)C(=O)Nc1ccc(Oc2ccccc2)cc1 (centres undefined),10,.,2,-6,-2,-10
COc1ccccc1-c1nnc(SCC(=O)Nc2oc(C)c3c(C)n[nH]c(=O)c23)n1C,-7,-3,-2,3,0,4
C[C@H]1CCCCO[C@H](CN(C)Cc2ccncc2)[C@@H](C)CN([C@@H](C)CO)C(=O)c2cc(NC(=O)CCCN(C)C)ccc2O1,.,0,.,.,.,.
CCCCCCOC(=O)c1ccc(OC(=O)c2cccnc2)cc1,13,0,61*,-2,-1,2
O=S(=O)(c1ccc(F)cc1)c1snnc1-c1ccccc1,12,.,69*,-2,-4,-5
SMILES,Yp Topo-I inh,BioA inh,RecA intein inh,UGM FP inh,FadD28 FP inh,Rv3671c protease
Cc1[nH]n(-c2ccccc2)c(=O)c1/C=C1/C=c2ccccc2=N1,7,.,35*,.,0,.
CC12CCC(=O)N1C(C(=O)Nc1cc(C(F)(F)F)ccc1N1CCOCC1)CS2 (centres undefined),-1,.,-1,2,-1,-4
Oc1ccc(Br)cc1/C=N/n1c(C2CCCCC2)n[nH]c1=S,2,2,-3,-1,16*,-3
COc1ccc(OC)c(N2C(=O)NC(=O)/C(=C\c3ccc([N+](=O)[O-])s3)C2=O)c1,-5,1,10,2,23*,-1
O=C(Cn1nnc(-c2ccc3c(c2)OCO3)n1)Nc1ccccc1C(=O)O,-6,0,-1,4,11*,6
CC(C)NC(=O)Nc1ccc2c(c1)C(=O)N([C@@H](C)CO)C[C@H](C)[C@H](CN(C)Cc1ccc(Cl)c(Cl)c1)O2,.,-1,.,.,.,.
COc1ccc(CC2=C(O)c3ccccc3C(=O)C2=O)cc1,-3,1,2,1,1,-7
COc1cc(/C=C2\C(=N)N3N=C(S(=O)(=O)CC(C)C)SC3=NC2=O)ccc1OC(=O)c1ccco1,.,.,32*,-7,.,-6
CC(=O)N(C)C[C@@H]1Oc2cc(C#Cc3ccccn3)ccc2S(=O)(=O)N([C@H](C)CO)C[C@H]1C,.,8,.,.,.,.
COC(CN(C(=O)CCl)C(C(=O)NC1CCCC(C)C1C)c1ccc(C)cc1)OC (centres undefined),-5,5,45*,0,-3,-8
C[C@@H]1CCCCO[C@@H](CN(C)C(=O)C2CCCCC2)[C@H](C)CN([C@@H](C)CO)C(=O)c2cc(NC(=O)Nc3ccc4c(c3)OCO4)ccc2O1,.,-2,.,.,.,.
O=C(c1cnccn1)N1CC[C@H]2[C@H](CO)Nc3ccc(-c4ccccc4F)cc3[C@H]21,.,-1,.,.,.,.
Nc1c(S(=O)(=O)O)cc(NC(=O)c2ccccc2)c2c1C(=O)c1ccccc1C2=O,-9,-1,13,1,26*,23
COc1ccc(C(=O)N/N=C/c2ccc(OC)c(COc3ccc(F)cc3)c2)cc1,4,0,-1,-1,-2,-20
CC(=O)N1[C@H](CO)[C@@H]2c3ccccc3N(S(=O)(=O)c3ccc(F)cc3)C[C@@H]21,.,2,.,.,.,.
Cc1ccc(-n2[nH]c(C)c(/C=N/NC(=O)c3ccc([N+](=O)[O-])cc3)c2=O)c(C)c1,8,.,32*,2,0,15
COc1ccc(/C(C)=N/Nc2cccc(C(=O)O)c2)cc1OC,1,2,0,-1,0,11
Cc1ccc(C(=O)NN2C(=O)/C(=C/c3cccn3C)SC2=S)cc1,7,-3,-8,7,13*,-10
O=C(O)CCCN1C(=O)/C(=C\c2ccco2)SC1=S,-6,.,7,.,5,.
COc1cc(C(=O)N2c3ccccc3CC2C)cc(OC)c1OC (centres undefined),-5,1,-1,-1,0,1
CC(C)CS(=O)(=O)C1=NSC2=NC(=O)/C(=C\c3ccc(OC(=O)c4ccco4)cc3)C(=N)N21,17,1,41*,-2,-1,-5
Cc1noc(C)c1S(=O)(=O)N(C)C[C@@H]1Oc2ccc(NC(=O)NC3CCCCC3)cc2CC(=O)N([C@H](C)CO)C[C@@H]1C,.,1,.,.,.,.

# Source: PubChem (several laboratories)
